Laboratory results taken from publication PMC4336329 (PLoS ONE, 2015).
Screen size: about 310,000 compounds; about 14,000 (4.5%) showed an effect of 50% or more. The effect is printed as a negative number. Shown is part of a subset that was picked to be rich in strong results.

Molecular target: human ether-à-go-go-related gene (hERG) potassium channel (human, UniProt Q12809)
Assay: primary screen, population patch clamp on CHO cells stably expressing hERG; higher = less effect of the substance
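Also: peak tail current of the secondary pulse compared with the same well before compound.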

human ether-à-go-go-related gene (hERG) potassium channel, sequence (Q12809 whole entry, looked up): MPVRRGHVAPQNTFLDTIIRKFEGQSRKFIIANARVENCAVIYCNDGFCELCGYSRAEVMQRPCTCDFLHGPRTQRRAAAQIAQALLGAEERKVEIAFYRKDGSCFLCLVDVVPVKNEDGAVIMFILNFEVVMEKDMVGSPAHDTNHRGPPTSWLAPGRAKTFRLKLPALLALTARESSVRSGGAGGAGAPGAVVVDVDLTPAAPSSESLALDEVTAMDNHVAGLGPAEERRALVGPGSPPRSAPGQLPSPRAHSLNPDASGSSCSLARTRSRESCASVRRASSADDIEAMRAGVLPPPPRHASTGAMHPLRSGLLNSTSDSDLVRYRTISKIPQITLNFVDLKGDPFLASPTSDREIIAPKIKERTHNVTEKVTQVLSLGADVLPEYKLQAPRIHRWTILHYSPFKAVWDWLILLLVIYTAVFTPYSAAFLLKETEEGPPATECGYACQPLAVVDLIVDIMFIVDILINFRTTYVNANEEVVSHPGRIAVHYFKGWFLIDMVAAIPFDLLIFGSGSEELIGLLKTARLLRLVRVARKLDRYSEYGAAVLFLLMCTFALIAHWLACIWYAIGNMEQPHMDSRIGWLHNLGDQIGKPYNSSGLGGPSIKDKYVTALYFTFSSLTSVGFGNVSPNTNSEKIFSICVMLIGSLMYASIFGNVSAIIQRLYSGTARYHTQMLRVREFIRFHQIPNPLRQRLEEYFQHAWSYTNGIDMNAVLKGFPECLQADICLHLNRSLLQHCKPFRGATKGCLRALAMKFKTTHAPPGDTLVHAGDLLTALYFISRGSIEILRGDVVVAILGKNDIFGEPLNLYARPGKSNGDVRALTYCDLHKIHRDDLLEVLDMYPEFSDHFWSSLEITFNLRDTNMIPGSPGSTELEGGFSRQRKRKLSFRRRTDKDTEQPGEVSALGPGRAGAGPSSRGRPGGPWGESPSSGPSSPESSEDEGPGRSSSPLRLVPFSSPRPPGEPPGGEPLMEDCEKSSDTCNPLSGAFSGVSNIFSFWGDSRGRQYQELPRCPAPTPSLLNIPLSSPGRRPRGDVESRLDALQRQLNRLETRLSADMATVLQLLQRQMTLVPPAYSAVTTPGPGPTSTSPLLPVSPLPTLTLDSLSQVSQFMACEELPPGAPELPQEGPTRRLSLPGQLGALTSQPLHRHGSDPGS

Compound | hERG current change (%, negative = inhibition) at 10uM [%]
CCCNC(=O)Cn1cccc1C(=O)c1ccccc1 | 14.7
O=C(CSc1nc2ccccc2c(=O)n1CC1CCCO1)N1CCN(c2ccccc2)CC1 (centres unmarked) | -73.4
CN1CCN(c2ccc([N+](=O)[O-])cc2C(=O)Nc2ccccc2)CC1 | -71.1
Br.CCn1c2c(c(=N)c3ccccc31)CCC2 | 5.12
Cc1cccc(NC(=O)c2ccccc2NC(=O)Cc2ccccc2)c1C | 4.93
Cc1cc2ccccc2c(=O)n1CC(=O)NCc1ccco1 | 13.8
CCN1CCN(CCCNC(=O)c2ccccc2NC(=O)C2=C(C)OCCS2)CC1 | 1.11
Cc1ccc(Nc2nc(N)nc(CSc3nnnn3-c3ccccc3)n2)cc1 | 4.49
CCNC(=S)N/N=C1\CCCCc2ccccc21 | -3.93
CCOC(=O)c1ccc(NC(=O)CN2C(=O)NC3(CCCCCCC3)C2=O)cc1 | -7.35
O=C(C1CCN(C2CCN(C/C(Cl)=C/c3ccccc3)CC2)CC1)N1CCOCC1 | -64.1
CC(=O)c1cccc(CN2CCC(C(=O)Nc3ccc(-c4cccc(C)c4)cc3)CC2)c1 | 2.59
CCn1c(SCC(=O)Nc2sc3c(c2C#N)CCCC3)nnc1-c1ccncc1 | -63.5
CCOC(=O)c1c(C)n(CCN2CCN(C)CC2)c2ccc(OC)cc12.Cl | -20.2
NS(=O)(=O)c1ccc(NC(NC(=O)c2cccnc2)C(Cl)(Cl)Cl)cc1 (centres unmarked) | 6.08
O=C(c1cc(-c2ccccc2)nc2ccccc12)N1CCCC1 | 2.55
COc1ccc(CC(=O)N(C)C2CCCN(Cc3ccccc3F)C2)cc1OC (centres unmarked) | -4.9
CC(C)OC(=O)CSc1nnc2c(n1)[nH]c1ccc(F)cc12 | 8.22
O=C(c1cccc(Cl)c1)N1CCN(Cc2ccc3c(c2)OCO3)CC1 | -16.6
O=C(CSc1nnc(-c2cccs2)o1)N1CCCc2ccccc21 | 3.02
CC(C)c1ccc(Nc2nc(Cl)nc(Cl)n2)cc1 | 19.1
COCC(C)OC(=O)c1c(N)n(CCCN2CCOCC2)c2nc3ccccc3nc12 (centres unmarked) | -9.69

Compound | hERG current change (%, negative = inhibition) at 10uM [%]
Cc1ccc(C)c(OCCCC(=O)Nc2nccs2)c1 | 12.9
O=C(CN1CCC(n2nnc3cc(F)ccc32)CC1)NCCc1nc2ccccc2[nH]1 | -31.6
CCc1ccc([C@@H]2C[C@H]3CN(Cc4ccccc4OC)C(=O)[C@]34CCCN24)cc1 | -70.7
CN(Cc1cn[nH]c1-c1ccc2c(c1)OCO2)C1CCOCC1 | 12.7
CCCCn1c(C)cc2cc(O)ccc21 | -16.8
C=C(C)COc1ccc2c(C)c(CC(=O)N3C[C@H]4C[C@@H](C3)c3cccc(=O)n3C4)c(=O)oc2c1 | -48.5
O=C(Nc1ccccc1N1CCCC1)c1ccc2ccccc2c1 | 8.73
CC1(C)CC(c2csc(N)n2)CCO1 (centres unmarked) | 2.95
O=C1CSC(c2ccc(F)cc2)N1c1nc2ccccc2s1 (centres unmarked) | -20.8
CCc1nnc(NC(=O)C(=O)NCCOC(=O)c2ccccc2Cl)s1 | 5.68
CC(=O)c1c(C(C)=O)c(C)n(C2CCCCC2)c1C | 2.97
O=C(c1cccc(S(=O)(=O)NCc2ccccc2)c1)N1CCN(c2ccc(F)cc2)CC1 | -58.1
CCOC(=O)c1cnc2c(C)cccc2c1Nc1ccc(N2CCOCC2)cc1 | 8.24
CC1=C(C(=O)OC(C)C)C(c2ccc(Br)s2)NC(=O)N1 (centres unmarked) | -48
CCNC(=O)CSc1nnc(-c2ccc(OC)cc2)n1CC(C)C | -3.51
O=C(COc1ccccc1)Nc1nc2c(s1)CCCC2 | -20.3
CC(=O)c1ccc2c(c1)OCCOCCOCCOCCOCCO2 | -62.4
N#C/C(=C\c1cccnc1)c1ccc(Br)cc1 | -5.44
O=C(c1ccccc1OCc1ccccc1Br)N1CCN(c2ncccn2)CC1 | -37.2
CC(=O)Nc1ccc(S(=O)(=O)NCC2CCC(C(=O)N3CCCCCC3)CC2)cc1 (centres unmarked) | 5.67
COc1ccc(NC(=O)C2CCCN2S(=O)(=O)c2cccs2)c([N+](=O)[O-])c1 (centres unmarked) | -68.3
O=C(NCCc1ccccn1)c1cc(-c2ccccc2Cl)nc2ccccc12 | -2.8
